Compound activity deposited in PubChem BioAssay by several laboratories.
beta cell repl – inducers of beta-cell replication in MIN6 cells; MIN6 cells proliferation, ATPlite luminescence, 48 h; cells starved in 0.2% serum; 100% = growth in 10% serum; proliferation, % at 10 µM; 330,000 tested, 0.29% active; AID 2380;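 active means compounds whose signal lies at least 3.5 SD above the mean of all wells on their plate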;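 further: 0% = DMSO-treated cells in low-serum medium and 100% = 10% serum control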
RAD52 inh – inhibitors of human RAD52 DNA annealing; AID 651710; 360,000 tested, 0.46% active; recombinant RAD52 DNA annealing, FRET fluorescence; P43351; inhibition, % at 18.7 µM;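 active means every replicate showing at least 50% inhibition; inconclusive means mean inhibition at least 50% but not in every replicate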
Target sequence (P43351 whole entry, looked up): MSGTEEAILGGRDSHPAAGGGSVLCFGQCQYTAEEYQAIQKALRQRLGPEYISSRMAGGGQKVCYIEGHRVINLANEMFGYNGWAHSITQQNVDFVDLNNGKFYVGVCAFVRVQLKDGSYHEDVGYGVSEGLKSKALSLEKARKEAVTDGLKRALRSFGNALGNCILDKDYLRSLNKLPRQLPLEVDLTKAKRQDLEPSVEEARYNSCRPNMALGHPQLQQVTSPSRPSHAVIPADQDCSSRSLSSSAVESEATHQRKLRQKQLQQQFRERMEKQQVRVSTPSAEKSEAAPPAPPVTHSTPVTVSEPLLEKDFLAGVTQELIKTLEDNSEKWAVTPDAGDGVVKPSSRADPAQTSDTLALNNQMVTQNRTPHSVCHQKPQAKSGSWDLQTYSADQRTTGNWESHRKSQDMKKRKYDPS
PREPL inh – inhibitors of human prolyl oligopeptidase-like enzyme PREPL; Q4J6C6; recombinant PREPL, fluorescence polarization activity-based probe; inhibition, % at 5.96 µM; 320,000 tested, 0.68% active; AID 2751; in the data active means inhibition above about 43%;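 further: 0% = enzyme with DMSO and 100% = wells lacking enzyme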
DNA FID counter – counter-screen for HCV NS3 helicase inhibitors: DNA intercalator displacement; DNA fluorescent intercalator displacement, fluorescence; inhibition, % at 7.9 µM; AID 1845; 290,000 tested, 0.17% active; in the data active means inhibition above about 37%;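 further: 0% = vehicle and 100% = reference compound; higher means more ethidium bromide displaced from hairpin DNA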
UBC13 polyUb – inhibitors of human UBC13 polyubiquitin chain formation; P61088; TR-FRET; inhibition, % at 20 µM; 330,000 tested, 0.47% active; AID 485273; in the data active means inhibition above about 45%, passing the limit was not always enough; inconclusive means no clear call, values can overlap the other calls
RAD54 inh – RAD54 (human) branch migration inhibition; RAD54 Holliday junction branch migration, FAM/BHQ fluorescence; inhibition, % at 10.4 µM; 360,000 tested, 0.14% active;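 active means mean normalized replicate activity at least 40 and at least half of replicates scoring 40 or more; inconclusive means only one of the two criteria met; inactive means mean below 40 and under half of replicates reaching 40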;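 further: 0% = median of neutral control wells and 100% = median of positive control wells; inhibitors cause a drop in the FAM fluorescence signal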
Casp3 UBC13 ctr – counter-screen for UBC13 inhibitors: human caspase-3 inhibition. Recombinant caspase-3, Caspase-Glo 3/7 luminescence, 60 min. AID 488856. shares compounds with UBC13 polyUb. 1,400 tested, 4% active. inhibition, % at 20 µM;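 active means mean inhibition across replicates above about 26%, limit read from the data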;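 further: plate controls were DMSO with caspase-3 for no effect and DMSO wells lacking enzyme for full effect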
Target sequence (P42574 whole entry, looked up): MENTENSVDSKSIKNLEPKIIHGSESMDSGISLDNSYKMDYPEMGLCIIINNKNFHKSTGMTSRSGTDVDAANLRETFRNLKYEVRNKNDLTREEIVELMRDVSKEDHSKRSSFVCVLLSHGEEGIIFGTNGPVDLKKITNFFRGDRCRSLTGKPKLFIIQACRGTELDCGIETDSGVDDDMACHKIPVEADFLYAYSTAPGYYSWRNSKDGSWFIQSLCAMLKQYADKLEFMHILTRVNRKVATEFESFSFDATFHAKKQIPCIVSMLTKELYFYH
UBC13 conf – human UBC13 polyubiquitin inhibition, confirmed; shares compounds with UBC13 polyUb; 1,400 tested, 68% active; inhibition, % at 10 µM; UBC13 polyubiquitination, TR-FRET, biochemical; in the data active means inhibition above about 45%; inconclusive means no clear call, values can overlap the other calls
* marks the source's active call; other numbers are inactive results; ? = inconclusive; . = no result shown. Shown are actives, neighbours in structure and some others; about 1.3% of the full set was active somewhere.

SMILES | beta cell repl | RAD52 inh | PREPL inh | DNA FID counter | UBC13 polyUb | RAD54 inh | Casp3 UBC13 ctr | UBC13 conf
CN(CCCS(=O)(=O)[O-])c1ccc(/C=C/c2ccc3ccccc3[n+]2C)cc1 | -5 | -27 | . | -20 | -296 | -6 | . | .
C#CCOCCOCCOCCNc1nc(N2CCN(C(=O)[C@H](CCCN=C(N)N)n3cc(C(N)[C@@H](C)CC)nn3)CC2)nc(N2CCN(C(=O)[C@H](CC(N)=O)n3cc([C@@H](N)C(C)C)nn3)CC2)n1 (stereo not given in full) | -4 | 41 | 16 | . | 7 | -26 | . | .
CNC(=O)C[C@@H]1CC[C@@H]2[C@@H](COc3ccc(NC(=O)Nc4ccccc4F)cc3C(=O)N2C)O1 | . | . | . | . | . | 0 | . | .
CCOC(=O)C(=NC1CCS(=O)(=O)C1)NNc1cc(Cl)ccc1Cl (stereo not given) | 6 | -17 | 13 | -2 | 68* | 4 | -5 | 57*
COCCCn1c(-c2ccco2)nc2ccccc2c1=O | 2 | . | 7 | -5 | 8 | -5 | . | .
CNCCC(Oc1ccc(C(F)(F)F)cc1)c1ccccc1 (stereo not given) | -6 | 6 | -20 | 15 | 50* | 14 | -6 | 36
O=C(CCN1CCCCC1)NCC[C@@H]1CC[C@@H](NC(=O)C2CCOCC2)[C@@H](CO)O1 | . | -4 | . | . | . | -3 | . | .
COc1ccccc1CNC(=O)C[C@H]1C=C[C@@H](NC(=O)CN(C)C)[C@H](CO)O1 | . | -4 | . | . | . | 0 | . | .
CCOC(=O)c1ccc(NC(=O)c2nc[nH]c2C(=O)NCCCCCNC(=O)OC(C)(C)C)cc1 | -8 | -10 | -11 | . | 45* | 6 | -2 | 22
Cc1cc(C)c(-c2csc(NC(=O)C3=NN(c4ccccc4)C(=O)CC3)n2)c(C)c1 | -6 | -1 | 15 | -19 | -13 | . | . | .
N#Cc1ccc(OCC(=O)NNC(=S)NC(=O)C2CC2)cc1 | -5 | -12 | 14 | . | 106* | . | -1 | 102*
CC=Cc1ccc2n(c1=O)C[C@@H]1[C@@H](CO)[C@H](C(=O)NCc3ccncn3)N(C(=O)NC3CCCC3)[C@H]21 (mixture of isomers) | . | -16 | . | . | . | -3 | . | .
C#CCOCCOCCOCCNc1nc(N2CCOCC2)nc(N2CCN(C(=O)[C@H](CCCCN)n3cc(CN)nn3)CC2)n1 | -2 | 9 | 7 | . | 96* | -9 | -2 | 89*
C[C@H](NC(=O)[C@H]1[C@H](CO)[C@H]2Cn3c(ccc(-c4ccncc4)c3=O)[C@H]2N1C)c1ccccc1 | . | -15 | . | . | . | -10 | . | .
O=c1c(Cl)c(NCCCO)cnn1-c1nc2ccccc2[nH]1 | -4 | . | 2 | -6 | 91* | 18 | 93* | 110*
Cc1ccc(N(C(=O)c2snc(C(N)=O)c2N)C(C(=O)NCCC(C)C)c2ccco2)cc1 (stereo not given) | -1 | 5 | -3 | -29 | 74* | . | -2 | 62*
Cc1cc(C)c2sc(N(CCCN(C)C)C(=O)c3ccc(S(=O)(=O)N4CCc5ccccc5C4)cc3)nc2c1 | -7 | . | 4 | . | 87* | 6 | -5 | 112*
COc1ccc(C[C@H]2CN3C(=NC[C@@H]3Cc3ccc(O)cc3)N2C[C@H](C)NC(=O)c2ccc(C)c(Br)c2)cc1 | -9 | . | 20 | . | 59* | 1 | -1 | 52*
C#CCOCCOCCOCCNc1nc(N2CCN(C(=O)[C@H](CCCCN)n3cc([C@@H](N)CO)nn3)CC2)nc(N2CCN(C(=O)[C@H](CCCCN)n3cc([C@@H](N)CC(C)C)nn3)CC2)n1 | -2 | 44 | 9 | . | 73* | -16 | 3 | 66*
NC(=O)c1nsc(C(=O)N(c2cccc(F)c2)C(C(=O)NC2CCCC2)c2ccc(O)cc2)c1N (stereo not given) | -1 | -10 | 15 | -17 | 48* | -14 | -1 | 51*
C[C@H]1CN([C@@H](C)CO)C(=O)c2cc(C3=CCCCC3)cnc2O[C@H]1CN(C)C(=O)c1cccnc1 | . | 2 | . | . | . | 1 | . | .
Cc1cccc(N2C(=S)NC3c4cc(Cl)ccc4OC2(C)C3C(=O)N(C)C)c1 (stereo not given) | 7 | -4 | 13 | -23 | -12 | . | . | .
CO[C@@H]1CN(C)C(=O)c2ccc(NC(=O)C3CCCC3)cc2OC[C@H](C)N(CC2CC2)C[C@@H]1C | . | 9 | . | . | . | -11 | . | .
COc1ccc(C2c3sc(=O)[nH]c3SCC2C(N)=O)cc1 (stereo not given) | 0 | -11 | -3 | -5 | 15 | -6 | . | .
Cc1cccc(S(=O)(=O)N2CC[C@H]3[C@@H](CO)N(C)c4ccc(-c5ccccc5F)cc4[C@H]32)c1 | . | 1 | . | . | . | -1 | . | .
SMILES | beta cell repl | RAD52 inh | PREPL inh | DNA FID counter | UBC13 polyUb | RAD54 inh | Casp3 UBC13 ctr | UBC13 conf
CCCNC(=O)N(C)C[C@H]1Oc2ncc(-c3ccc(OC)cc3)cc2C(=O)N([C@@H](C)CO)C[C@H]1C | . | 16 | . | . | . | -22 | . | .
CCCN1C[C@@H](C)[C@@H](OC)CN(C)C(=O)c2ccc(NC(=O)CC(F)(F)F)cc2OC[C@@H]1C | . | -29 | . | . | . | 6 | . | .
COc1ccc(-c2ccc(OC)c([C@H]3[C@H]4C=CC[C@@H](C)[C@@H]4C(=O)N3Cc3ccccc3)c2)cc1C | -8 | -23 | -1 | . | -22 | 0 | . | .
CCCCC(CC)CN=C(N)NC(N)=NCCCCCCN=C(N)NC(N)=NCC(CC)CCCC (stereo not given) | -8 | . | 37 | . | 113* | 24 | -4 | 118*
C[C@H]1CN([C@@H](C)CO)C(=O)CCCn2nncc2CO[C@@H]1CN(C)S(=O)(=O)c1ccc(F)cc1 | . | 0 | . | . | . | 6 | . | .
COc1ccc(N(C(=O)c2snc(C(N)=O)c2N)C(C(=O)NC2CCCC2)c2ccco2)cc1 (stereo not given) | 0 | -2 | 0 | -37 | 82* | -17 | 0 | 90*
C/C=C/c1ccc([C@H]2[C@@H](CO)N(CC3CC3)[C@@H]2CN(C(C)=O)C(C)C)cc1 | . | -3 | . | . | . | . | . | .
COCC#Cc1cnc2c(c1)C(=O)N([C@@H](C)CO)C[C@H](C)[C@H](CN(C)C)O2 | . | -5 | . | . | . | 8 | . | .
C#CCOCCOCCOCCNc1nc(N2CCN(C(=O)CCCCCCCCCCNC(=O)[C@H](CCC(=O)O)n3cc(CCCCCN)nn3)CC2)nc(N2CCN(C(=O)CCCCCCCCCCNC(=O)[C@@H]([C@H](C)O)n3cc(C)nn3)CC2)n1 | -3 | . | -2 | . | 41 | -9 | . | .
CCc1ccc(Nc2n[n+](-c3ccccc3)c(-c3c(Cl)cccc3Cl)s2)cc1 | -8 | 4 | 32 | 30 | 46* | 4 | -3 | 32
CC(=O)n1cc([C@H]2C=C(C(=O)Nc3ccccc3)O[C@@H](OCCCCO)C2)c2ccccc21 | 0 | -23 | 6 | -25 | 69* | 5 | 2 | 45
Cc1sc2nc(C(C)Nc3ccccc3N3CCOCC3)[nH]c(=O)c2c1C (stereo not given) | -3 | . | -1 | -18 | 74* | 1 | -1 | 87*
C[C@H]1CN([C@@H](C)CO)S(=O)(=O)c2ccc(C#CC3CC3)cc2O[C@H]1CN(C)Cc1ccccc1F | . | 10 | . | . | . | -3 | . | .
CCN(CC)CCOC(=O)c1ccc(N/C=C(/C#N)c2nc(-c3ccc(OC)cc3)cs2)cc1 | -6 | -5 | 37 | 6 | 96* | . | 0 | 130*
Cc1ccc(-c2nn(-c3ccccc3)cc2CSC(=N)N)cc1 | -4 | . | -7 | 24 | 45* | . | 1 | 48*
CCOc1cc(C2C(C#N)=C(N)Oc3n[nH]c(-c4ccccc4)c32)ccc1O (stereo not given) | -2 | . | 1 | -4 | 83* | -3 | 3 | 100*
